# PubChem BioAssay (NCI)
# Compounds without any hit were thinned out: in the full panel of roughly 83,000, 20% have a hit.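 Percent growth is the endpoint: 0 to 100 indicates growth inhibition (40 means 60% inhibition), 0 means no net growth, and negative values indicate cell death.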 A number with no mark means an inactive call. Calls of active or inactive are those of the source. How the source made its calls: active means growth percent below 10; inactive means the rest.
# Assays:
# Test in all cases: NCI-60 one-dose screen, 48 h (100 = growth as untreated, 0 = no growth, -100 = all killed)
# Details in all cases: 10 µM unless noted
# SK-MEL-2 melanoma = tested on: SK-MEL-2 melanoma
# EKVX NSCLC = tested on: EKVX NSCLC
# SN12C renal = tested on: SN12C renal
# UO-31 renal = tested on: UO-31 renal
# TK-10 renal = tested on: TK-10 renal
# ACHN renal = tested on: ACHN renal
# CAKI-1 renal = tested on: CAKI-1 renal
# A498 renal = tested on: A498 renal
# CCRF-CEM leukemia = tested on: CCRF-CEM leukemia
# MOLT-4 leukemia = tested on: MOLT-4 leukemia
# SR leukemia = tested on: SR leukemia
# RPMI-8226 leukemia = tested on: RPMI-8226 leukemia
# OVCAR-8 ovarian = tested on: OVCAR-8 ovarian
# OVCAR-5 ovarian = tested on: OVCAR-5 ovarian
# OVCAR-4 ovarian = tested on: OVCAR-4 ovarian
# SK-OV-3 ovarian = tested on: SK-OV-3 ovarian
# IGROV1 ovarian = tested on: IGROV1 ovarian
# OVCAR-3 ovarian = tested on: OVCAR-3 ovarian
# HS 578T breast = tested on: HS 578T breast
# NCI/ADR-RES ovarian = tested on: NCI/ADR-RES ovarian
SMILES,growth (SK-MEL-2 melanoma),growth (EKVX NSCLC),growth (SN12C renal),growth (UO-31 renal),growth (TK-10 renal),growth (ACHN renal),growth (CAKI-1 renal),growth (A498 renal),growth (CCRF-CEM leukemia),growth (MOLT-4 leukemia),growth (SR leukemia),growth (RPMI-8226 leukemia),growth (OVCAR-8 ovarian),growth (OVCAR-5 ovarian),growth (OVCAR-4 ovarian),growth (SK-OV-3 ovarian),growth (IGROV1 ovarian),growth (OVCAR-3 ovarian),growth (HS 578T breast),growth (NCI/ADR-RES ovarian)
C=C1CC[C@@H]2[C@]3(C)COC(c4ccccc4)O[C@@H]3CC[C@@]2(C)[C@@H]1C/C=C1/C(=O)OCC1OC(C)=O (stereo not given in full),-61.5% (active),21.8%,-96.9% (active),-94.1% (active),-21.2% (active),-100% (active),20.6%,129%,-29.3% (active),-28.7% (active),-32.8% (active),-42.4% (active),-64.9% (active),-78.5% (active),0.176% (active),93.7%,-51.3% (active),-88.2% (active),61.5%,-73.1% (active)
COc1ccc2[nH]cc(-c3nc(N)nnc3-c3cn(C)c4ncccc34)c2c1,49.4%,63.7%,59.6%,43.9%,93.1%,67.3%,38.8%,104%,67.7%,41.3%,33.5%,58.2%,64.4%,77.9%,78%,86.3%,32.9%,16.2%,37.2%,99%
CC(=O)Nc1ccc(C(=O)NC(=S)Nc2ccc(S(N)(=O)=O)cc2)cc1,97.1%,90.1%,91.7%,80.7%,89.1%,102%,87.9%,104%,100%,111%,105%,105%,94.6%,96.5%,84.9%,101%,92.3%,97.7%,94.5%,95.9%
C#CCOc1ccc(/C=N/Nc2nc(-c3cc4cc(OC)ccc4oc3=O)cs2)cc1OC,55.2%,43.5%,42.3%,87.7%,89.5%,40.2%,39.2%,78.7%,66.3%,63.9%,34.7%,50.9%,50.8%,47%,40.7%,71%,81%,63.5%,68.1%,50.5%
COc1cc2c(c(OC)c1OC)C(=O)CC(c1cccc(NC(=O)c3cc(NC(=O)[C@H](C)N)ccc3Cl)c1)O2 (stereo not given in full),33.5%,48.4%,51.8%,46.4%,101%,50.4%,51.5%,80.7%,12.4%,8.42% (active),9.41% (active),4.69% (active),9.03% (active),88%,44.4%,102%,70.3%,25.7%,66.9%,11.1%
O=C(Nc1cccc(-n2cnc3cc(-c4ccc(O)cc4)ccc32)c1)C1CC1,58.4%,44.4%,24.9%,23.4%,67.4%,15.4%,26.2%,78.2%,25.6%,12.7%,21.6%,25.5%,17.9%,41.2%,49.6%,35.5%,28.2%,-2.16% (active),9.4% (active),24.8%
Cc1ccc(NC(=O)CN2CCN(c3ncnc4c3cnn4-c3ccccc3)CC2)cc1,87.8%,81%,74.6%,63%,152%,-32.7% (active),77.8%,104%,78.4%,68.1%,52.6%,75.8%,71.4%,98%,82.9%,112%,81.3%,103%,77.7%,79.5%
CN(C)c1nc(NCCNS(=O)(=O)c2ccc(C3=Nc4c(N)nc(N)nc4NC(c4ccc(F)cc4)C3)cc2)nc(Nc2ccc(F)cc2)n1 (stereo not given),58.7%,47.5%,42.7%,82.9%,65.9%,77.1%,64.4%,53.3%,8.67% (active),6.56% (active),0.331% (active),-6.35% (active),43.5%,78.2%,40.8%,73.4%,38.6%,40.9%,51.8%,98%
CC1(C)CC[C@]2(C(=O)O)CC[C@]3(C)C(=CCC4[C@@]5(C)C[C@@H](O)[C@@H]6OC(c7ccco7)OC[C@@]6(C)C5CC[C@]43C)C2C1 (stereo not given in full),-23.4% (active),22.8%,20%,22.7%,29.2%,7.44% (active),33.1%,62.4%,21.7%,21%,18.2%,15%,26.9%,65.4%,47.9%,75.6%,31.6%,20.5%,31.2%,35.6%
COc1c(F)ccc(C(=O)Nc2ccc3nc(NC(=O)C4CCCN(S(=O)(=O)c5ccc(C#N)cc5)C4)sc3c2)c1F (stereo not given),97.1%,96.2%,94.6%,68.8%,112%,97.4%,90.6%,101%,92.2%,62.4%,74.4%,70.1%,111%,103%,86.3%,103%,97.1%,102%,79.1%,96.1%
O=C(/C=C/Nc1ccc2oc(=O)ccc2c1)c1cc2cc(Br)ccc2oc1=O,107%,105%,102%,81.4%,124%,107%,92.5%,144%,120%,115%,99.2%,103%,104%,108%,102%,99.8%,105%,122%,92.6%,109%
Cn1cc(-c2cc3nc(-c4c[nH]c5ccc(Cl)cc45)cc(N)n3n2)c2ccccc21,-89.8% (active),-88.6% (active),-65.9% (active),-98.6% (active),-92.1% (active),-100% (active),-94.6% (active),-62.7% (active),-21.5% (active),-36.1% (active),5.34% (active),-38.7% (active),-64.7% (active),-89.2% (active),-67.4% (active),-86.5% (active),-53.1% (active),-62.7% (active),-27.1% (active),-29.7% (active)
COc1cc2c(c(OC)c1OC)C(=O)CC(c1cccc(NC(=O)c3cc(NC(=O)[C@@H](N)CO)ccc3C)c1)O2 (stereo not given in full),111%,108%,102%,92%,105%,107%,99.9%,126%,102%,114%,100%,108%,104%,101%,112%,111%,114%,121%,110%,104%
COc1ccc(-c2ccnc(SCc3cc4cc(OC)ccc4[nH]c3=O)n2)cc1,12.8%,34%,14.7%,21.1%,36.8%,33.6%,38.8%,79.6%,6.65% (active),4.45% (active),4.47% (active),9.3% (active),33.3%,46.8%,43.3%,45.2%,33.3%,18.3%,28.2%,-11.4% (active)
Cc1cc2nc3c4ccccc4n(CCNCCN(C)C)c3nc2cc1C,25.4%,73.2%,25.3%,-16.5% (active),54.5%,11%,14.1%,75.4%,21.7%,4.83% (active),-1.38% (active),-25.9% (active),24.2%,39.5%,33%,68.8%,20%,40.5%,44.9%,24.6%
